From PubChem BioAssay AID463173 (ICCB-Longwood Screening Facility, Harvard Medical School, 2010)
Hit rate of the full screen: of about 52,000 compounds, about 4,300 (8.3%) were called active. The list comes from a sample in which actives are over-represented; it also holds similar structures and randomly drawn compounds. Unmarked numbers belong to inactive results. No stated cut-off is given here; in the data, active means survival mostly below about 52% (no sharp cut-off); inactive means mostly above about 56%.

These compounds were tested on DeltatarO mutant (assay: S. aureus survival, RN4220 and DeltatarO strains – OD600, teichoic acid synthesis inhibitors, primary screen (AID 463173)). Conditions: S. aureus RN4220 wild type/DeltatarO growth, OD600, 18 h, hits give low values, screened at 18.75 µg/mL (by protocol).

Row | Structure (SMILES) | survival
1 | CCOC(=O)c1sc(N2N=C(C)CC2=O)nc1C | 76%
2 | CCOC(=O)c1[nH]c(C)c(CCC(=O)Nc2ccccc2C(=O)OC)c1C | 77%
3 | O=C(/C=C/c1cn(CC(O)CN2CCc3ccccc32)c2ccccc12)c1ccc(Br)cc1 (configuration not stated) | 68%
4 | O=C(NCCc1ccccc1)c1cnn(-c2ccc(F)cc2)c1-n1cccc1 | 58%
5 | CCCSc1ncc(Cl)c(C(=O)Nc2ccc(OC)cc2OC)n1 | 46% (active)
6 | COc1cc(OC)cc(C(=O)Nc2ccc3oc(-c4cccc5c(Br)cccc45)nc3c2)c1 | 60%
7 | Cc1cccc(CC(=O)NC2CC(=O)N(c3ccc4c(c3)OCCO4)C2)c1 (configuration not stated) | 72%
8 | CN(C(=O)C(=O)Nc1ccc2nc3n(c(=O)c2c1)CCCCC3)c1cccc(C(F)(F)F)c1 | 76%
9 | Cc1ccc(-c2nnn(CC(=O)N(Cc3ccccc3)C(C(=O)NC3CCCC3)c3ccco3)n2)cc1 (configuration not stated) | 64%
10 | COC(=O)c1cccc(CN2C(=O)SC(Nc3ccc(Cl)cc3)C2=O)c1 (configuration not stated) | 42%
11 | CC(C)c1ccc(CNc2nc(-c3ccco3)nn2C(=O)c2ccc([N+](=O)[O-])cc2)cc1 | 79%
12 | CCOC(=O)Cn1c(=O)n(CC2CCCO2)c2nc(-c3ccc(OCC)cc3)nc(C(N)=O)c21 (configuration not stated) | -2% (active)
13 | Cc1ccc(NC(=O)CCNS(=O)(=O)c2cccc3nonc23)cc1Cl | 39% (active)
14 | COc1ccccc1-c1nnc2n(CCc3ccccc3)c(=O)c3ccccc3n12 | 69%
15 | COc1ccc(C)cc1NC(=O)CSc1nc(=O)n(Cc2ccco2)c2c1CCC2 | 116%
16 | COc1ccc(NS(=O)(=O)c2ccc3[nH]c4c(c3c2)CCCCCC4)cc1 | -2% (active)
17 | O=C(NCc1ccccc1Br)c1ccc2c(c1)nc1n2CCOC1 | -1% (active)
18 | CC(=O)c1cccc(Nc2ncnc3c2cnn3-c2cccc(Cl)c2)c1 | 102%
19 | COc1ccc(OC)c(-c2noc(N3CCN(c4ccc(C(C)=O)cc4)CC3)n2)c1 | 134%
20 | CCC(Sc1ncnc2sc3c(c12)CCCC3)C(=O)OC(C)C (configuration not stated) | -7% (active)
21 | O=C(c1ccc2c(Cl)c3c(nc2c1)CCCC3)N1CCN(c2cccc(C(F)(F)F)c2)CC1 | 64%
22 | COc1ccc(C2=C(C(C)=O)Sc3nnc(-c4ccccc4)n3N2C(C)=O)cc1 | 87%

Row | Structure (SMILES) | survival
23 | COc1ccc(CCNC(=O)Cn2ncc3c(=O)oc4ccccc4c32)c(OC)c1 | 89%
24 | CCCSCCCNC(=O)C1CCN(C(=O)c2cc3sccc3n2C)CC1 | 109%
25 | CNS(=O)(=O)c1cn(CC(=O)Nc2ccc(C)c(N(C)C)c2)cc1S(=O)(=O)NC | 83%
26 | Cc1ccc(C(=O)NCCC(C)C)cc1NC(=O)c1nsc2ccccc12 | 73%
27 | Cc1ccc(S(=O)(=O)c2nc(-c3ccccc3)oc2N2CCN(c3ccccc3)CC2)cc1 | 85%
28 | Cc1nn2c(-c3ccco3)ccnc2c1-c1ccc(Br)cc1 | 81%
29 | CCc1ccc(CNC(=O)c2ccc(-c3nc(CSc4ccc(C)cc4)c(C)o3)cc2)cc1 | 67%
30 | Cc1cc(C)cc(NC2=C(c3ccccc3)C(=O)c3ccccc32)c1 | 39% (active)
31 | Cc1cc(=O)n(CC(=O)Nc2cccc([N+](=O)[O-])c2)c(-n2nc(C)cc2C)n1 | 95%
32 | COc1ccc(-c2nc3cnccn3c2NCc2ccc3c(c2)OCO3)cc1CN1CCOCC1 | 88%
33 | N/C(=N\c1nc2ccccc2o1)NC(=O)/C=C/c1ccco1 | 85%
34 | CCc1ccc(NC(=O)Cn2c(=O)c(-c3ccccc3NC(C)=O)nc3ccccc32)cc1 | 44% (active)
35 | Cc1[nH]n(-c2ccccc2)c(=O)c1/C=N/NC(=O)c1ccccc1 | 50%
36 | CC1Oc2ccccc2N(CC(=O)NCc2ccccc2)C1=O (configuration not stated) | 92%
37 | O=C(NCCCc1ccccc1)c1nn(-c2ccccc2)nc1CO | 77%
38 | CCOc1ccc2oc(=O)cc(CN3CCN(C(=O)c4cccc(F)c4)CC3)c2c1 | 31% (active)
39 | COc1ccc(NC(=O)C2CCN(S(=O)(=O)c3ccc4c(c3)CCCC(=O)N4)CC2)cc1Cl | 78%
40 | CSc1ncc(Cl)c(C(=O)N(Cc2ccc(C)cc2)C2CCS(=O)(=O)C2)n1 (configuration not stated) | 88%
41 | N#Cc1c(NC(=O)C(F)(F)F)oc(-c2ccccc2)c1-c1ccccc1 | 12% (active)
42 | Cc1ccc(Cn2c(CCNC(=O)c3cccc(C)c3)nc3ccccc32)cc1 | 60%
43 | COc1ccc(-c2nc3n(n2)C(c2ccccc2F)C(C(=O)Nc2cccnc2)=C(C)N3)cc1OC (configuration not stated) | 81%
44 | COC(=O)Cn1c(SCCOc2ccccc2OC)nc2ccccc21 | 51%

Row | Structure (SMILES) | survival
45 | Cc1ccc(N(C)C(=O)c2sc3nc4n(c(=O)c3c2C)CCCC4)cc1C | 64%
46 | CCn1c(=O)c2cc(C(=O)Nc3cc(OC)c(OC)c(OC)c3)sc2c2ccccc21 | 41% (active)
47 | CCOc1ccccc1NC(=O)Cn1c(=O)ccc2cc(S(=O)(=O)N3CCCC3)ccc21 | 0% (active)
48 | COc1ccc(C(C(=O)NCc2ccccc2)N(C(=O)Cn2nnc3ccccc32)c2ccc(F)cc2)cc1 (configuration not stated) | 49%
49 | CCOc1ccc(CNC(=O)c2cc3ccccn3n2)cc1 | 52% (active)
50 | CCOc1ccccc1-c1nnc(SCc2ccc(Cl)cc2)o1 | -1% (active)
51 | Cc1cc(C)c(Cn2c3ccccc3c3cnn(CC(=O)N4CCCCC4)c(=O)c32)c(C)c1 | 126%
52 | CCCOc1ccc(C2c3c(-c4c(C)cc(C)cc4O)n[nH]c3C(=O)N2CCO)cc1 (configuration not stated) | 73%
53 | CC(C)CCOc1ccc(Oc2nc(N(C)C)nc(N(C)C)n2)nn1 | 62%
54 | CSc1nn(Cc2ccc(F)cc2)c(N(C(C)=O)C(C)=O)c1S(=O)(=O)c1ccccc1 | 74%
55 | COc1ccccc1CNC(=O)c1c(O)nc2c(C)cccn2c1=O | 69%
56 | Cc1ccc(C)c(Cn2c(=O)n(-c3ccc(Cl)cc3)c(=O)c3c(C)c(C)sc32)c1 | 76%
57 | Nc1c(C(=O)Nc2ccc(Cl)cc2F)sc2nc(-c3cccs3)ccc12 | 58%
58 | Cc1ccc(C#N)c(SCC(=O)O)n1 | 91%
59 | CCNc1nc(NCC)nc(N(C#N)CC)n1 | 62%
60 | COc1ccc(OC)c(NC(=O)Cn2c(=O)c3cccn3c3ccccc32)c1 | 41% (active)
61 | O=C(NCCCc1nc2ccccc2n1Cc1ccccc1F)c1ccco1 | 63%
62 | Cc1ccc(Cl)cc1NC(=O)Cn1cc2c(n1)CCCCC2 | 68%
63 | O=C(CN1C(=O)CC(c2ccco2)Sc2ccccc21)Nc1ccc(Br)cc1 (configuration not stated) | 75%
64 | Fc1ccc(Cn2c(-c3cccc(Br)c3)nc3ccccc32)cc1 | 109%
65 | Cc1ccccc1S(=O)(=O)Cc1ccc(C(=O)N2CCN(c3cccc(Cl)c3)CC2)o1 | 54% (active)
66 | Cc1cccc(NC(=O)c2c(NC(=O)c3ccco3)sc3c2CCC(C)C3)c1 (configuration not stated) | 53%

Row | Structure (SMILES) | survival
67 | Cc1ccc(OCC(=O)Nc2nc(-c3ccc(Br)cc3)ns2)cc1C | 110%
68 | COc1ccc(C)cc1NC(=O)N1CC(C)Sc2ccccc21 (configuration not stated) | 55%
69 | Cc1ccc2cccc(NC(=O)c3ccc(-c4ccc(Cl)cc4Cl)o3)c2n1 | 67%
70 | Cc1nc(N2CCCC2)c2c(C(=O)Nc3ccc(C)c(Cl)c3)c(C)oc2n1 | 124%
71 | CCC(C(=O)Nc1ccc(C(=O)OC)cc1)n1nc(-c2ccc(C)cc2)c2c(c1=O)CCCC2 (configuration not stated) | 102%
72 | CCOC(=O)c1ccccc1NC(=O)N1CCc2c(sc(C)c2CC)C1c1ccccc1 (configuration not stated) | 124%
73 | COc1ccc(C)cc1NC(=O)C(=O)NCCc1csc2nc(-c3ccccc3F)nn12 | 72%
74 | Cc1cc(C)n(-c2nc3ccccc3nc2Nc2cc(Cl)ccc2C)n1 | 130%
75 | Cc1c(C(=O)N2CCC(C)CC2)c(S(=O)(=O)NCc2ccccc2)c(C)n1C | 66%
76 | COc1cccc(C(=O)Nc2cc(C)on2)c1 | 89%
77 | Cc1ccc(C)c(N2CCN(C(=O)c3cc4cc5ccc(C)cc5nc4s3)CC2)c1 | 95%
78 | CC1=C(C(=O)OCC2CCCO2)C(c2ccccc2)NC(=O)N1 (configuration not stated) | 102%
79 | Cc1cc(C)n(-c2nc3ccccc3nc2Nc2ccc(C(C)C)cc2)n1 | 8% (active)
80 | Cc1ccccc1CNC(=O)c1ccc(CS(=O)Cc2ccc(Cl)cc2)o1 (configuration not stated) | 79%
81 | COc1ccc(-n2nc(C)c3c(C(F)(F)F)cc(-c4cccnc4)nc32)cc1 | 56%
82 | Cc1nn(S(=O)(=O)c2ccc(F)cc2)c(C)c1S(=O)(=O)N1CCCCC1 | 72%
83 | CCOC(=O)CSc1nc2ccccc2c(=O)n1-c1cccc(C)c1 | 31% (active)
84 | Cc1ccc(C)c(N/C=C(\C#N)c2nc3ccccc3o2)c1 | 95%
85 | CCc1ccc(OCC(=O)Nc2ccc(Cl)c(-c3nc4cc(C)cc(C)c4o3)c2)cc1 | 35% (active)
86 | Cc1nc2c(c(C)nn2-c2ccccc2)c(C)c1CCC(=O)NCc1ccccc1 | 70%
87 | CCN1CCN(CCCNC(=O)c2ccc3nc(Cc4ccccc4)oc3c2)CC1 | 105%
